# dFosB activator: activators of mouse delta FosB homodimer. P13346. AID 493131. purified delta FosB, TAMRA-CDK5 oligo fluorescence polarization; percent of positive-control signal above neutral wells. activation, % at 25 µM. 340,000 compounds, 0.99% hits;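 active means mean activation above about 17%, with every replicate also reaching it, limit read from the data, passing the limit was not always enough; inconclusive means only one of the two conditions met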
# Target sequence (P13346 whole entry, looked up): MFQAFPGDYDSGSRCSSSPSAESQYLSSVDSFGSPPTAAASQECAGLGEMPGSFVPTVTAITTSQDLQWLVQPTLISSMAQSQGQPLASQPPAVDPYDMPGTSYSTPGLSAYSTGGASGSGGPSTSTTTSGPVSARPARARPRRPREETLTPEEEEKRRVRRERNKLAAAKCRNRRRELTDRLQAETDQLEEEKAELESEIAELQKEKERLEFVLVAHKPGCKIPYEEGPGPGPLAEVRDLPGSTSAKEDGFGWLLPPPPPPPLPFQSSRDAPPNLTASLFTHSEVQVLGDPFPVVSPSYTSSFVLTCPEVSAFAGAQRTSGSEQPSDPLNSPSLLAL
# GRIN3A LBD mod: modulates the human NR3A ligand-binding domain | 340,000 compounds, 2.5% hits | Tm shift relative to glycine control, % at 25 µM | NR3A LBD differential scanning fluorimetry, Tm shift; 0% = protein alone, 100% = glycine-bound protein;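 active means melting temperature shift of at least 10% of the positive control shift, at one fixed dose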
# Yeast superoxide: lowers age-related superoxide in aged yeast cells; S. cerevisiae aged cells, superoxide DHE fluorescence; active compounds read low; superoxide response (% of plate mean), % at 10 µM; 330,000 compounds, 0.18% hits;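 active means superoxide response under a set limit, about three screen SD below normal, cut at about 65% in these data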;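 further: yeast aged for seven days with compound at 30 °C before DHE staining; 100% = average MFI of all compound-treated wells on the plate with controls excluded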
# UBC13 polyUb: human UBC13 polyubiquitination inhibition. P61088. UBC13 polyubiquitin chain formation, TR-FRET. inhibition, % at 20 µM. 330,000 compounds, 0.47% hits; in the data active means inhibition above about 45%, passing the limit was not always enough; inconclusive means no clear call, values can overlap the other calls
# Target sequence (P61088 whole entry, looked up): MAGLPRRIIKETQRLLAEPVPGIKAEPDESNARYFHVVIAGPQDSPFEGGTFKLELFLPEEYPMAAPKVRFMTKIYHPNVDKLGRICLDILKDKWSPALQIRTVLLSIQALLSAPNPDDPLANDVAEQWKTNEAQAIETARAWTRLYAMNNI
# NALP1 yeast inh: blocks the NALP1 inflammasome reconstituted in yeast | S. cerevisiae NALP1/ASC/caspase-1 growth, X-gal OD620, 72 h | inhibition, % at 10 µM | 280,000 compounds, 0.61% hits; in the data active means inhibition mostly above about 24%, no sharp cut-off; inactive means mostly below about 32%
# * hit, by the source's call; i = inactive; ? = inconclusive; nt = no result given. Sampled rows, rich in hits. Any-hit rate of the full collection: about 4.3%.
SMILES,dFosB activator,GRIN3A LBD mod,Yeast superoxide,UBC13 polyUb,NALP1 yeast inh
CCc1ccc(OCC(=O)NC(NC(=S)Nc2ccc(Cl)cc2)C(Cl)(Cl)Cl)cc1 (stereo unspecified),3,24*,77,-15,29
Cc1ccc(NC(=O)/C(C#N)=C/c2ccsc2)c(C)c1,-3,12*,101,-24,22
CC(C)Oc1ccc(Br)cc1C(=O)N/N=C/c1c[nH]c2ccccc12,-12,11*,93,9,6
Cc1ccc(C(=O)OCC(=O)NCc2ccccc2)cc1S(=O)(=O)N1CCCCC1,-13,0,100,6,nt
COC1c2ccccc2C(=O)N1Cc1ccc(F)cc1 (stereo unspecified),1,-1,90,6,-27
O=C(NCc1ccco1)Nc1cccc([N+](=O)[O-])c1,2,19*,nt,-1,4
C[C@H]1[C@@H](c2ccccc2)Oc2ccc(Cl)cc2S(=O)(=O)N1Cc1ccc(F)cc1F,-9,15*,nt,nt,nt
CCCn1c(=O)c2ccccc2n2c(SCCOc3ccc(OC)cc3)nnc12,-5,11*,90,2,4
NC(=O)C1CCN(c2nc(-c3cccnc3)cs2)CC1,33*,-1,99,7,nt
COc1ccc(S(=O)(=O)N2CCc3ccccc3C2)cc1OC,3,14*,98,-4,0
COc1ccc(CN2C(=O)/C(=C/c3ccncc3)SC2=S)cc1,5,1,94,8,32
CC(=O)Nc1ccc(S(=O)(=O)Nc2nc3ccccc3nc2Nc2ccccc2)cc1,-8,10*,106,-1,nt
Cc1ccc(C(=O)NC(=S)Nc2ccc(NC(=O)c3cccc(Cl)c3)cc2)cc1,-3,35*,100,-13,28
Cc1cc(C(=O)N(C)C2CCCCC2)no1,6,-1,69,2,14
O=C1/C(=C\c2ccc(O)cc2)SC(=S)N1c1cccnc1,10,29*,74,-70,-7
Cc1cc(C)n(-c2ccc(NC(=O)C3CCN(Cc4ccc(C)o4)CC3)cc2)n1,-10,0,87,-2,29
CCCCS(=O)(=O)Nc1ccc2cn[nH]c2c1,-9,1,107,-11,7
N#CCCCSc1nnc(Cc2ccc3c(c2)OCO3)o1,-4,12*,103,2,-97
CCCc1nnc(NC(=O)CC(=O)Nc2ccccc2C(=O)O)s1,0,-1,91,4,40*
CCCCN1/C(=C/c2ccc3ccccc3[n+]2CC)Sc2ccccc21,27*,1,nt,-207,10
O=C(N/N=C/c1cccs1)c1ccccn1,3,1,94,-13,-3
Cc1c(C(=O)OC2CCC(C)CC2)[nH]c2c1C(=O)CCC2 (stereo unspecified),-21,-2,88,4,16
N#Cc1ccccc1Cn1cc(/C=C/[N+](=O)[O-])c2ccccc21,-1,-21,95,7,75*
CCOc1cc(/C=N/NC(=O)c2cc(C3CC3)[nH]n2)ccc1O,-4,26*,101,-5,3
O=C(O)CCSc1nc2ccc(Br)cc2[nH]1,9,13*,107,-3,2
SMILES,dFosB activator,GRIN3A LBD mod,Yeast superoxide,UBC13 polyUb,NALP1 yeast inh
CCC(C)n1c(OC)nc2c1c(=O)n(C)c(=O)n2C (stereo unspecified),-15,-1,92,5,-4
Cc1cccnc1NC(=O)Nc1ccc(F)cc1,8,4,100,-6,28*
CCOc1ccc(NC(=O)Nc2cc(OCC(F)(F)F)cc(OCC(F)(F)F)c2)cc1,-6,7,85,-6,3
COc1ccc2nc(NNC(=O)COc3ccccc3)sc2c1,0,-1,91,2,12
CC(C)C(=O)Nc1cccc(C(=O)Nc2ccc(S(=O)(=O)Nc3nccs3)cc2)c1,-7,-8,94,4,-5
CC(C)N1C(=O)CCC1C(=O)NCc1cccs1 (stereo unspecified),6,0,108,-1,7
CCOc1ccccc1C(=O)Nc1ccc(NC(=O)c2ccccc2)cc1,-8,17*,105,-5,18
Cc1ccc2[nH]c3c(c2c1)CCc1cn[nH]c1-3,-4,28*,103,9,10
C=CCn1c(N)c(C(=O)Nc2cccc(C)c2)c2nc3ccccc3nc21,-1,18*,110,8,2
CC(=O)Nc1ccc(/C=C/c2ccc3cccc([N+](=O)[O-])c3n2)cc1,12,26*,88,-4,nt
CCCCn1c(SCC(=O)NC(=O)Cc2ccccc2)nc2ccccc2c1=O,-9,-10,89,-1,nt
CC1C/C(=C\c2cccnc2)C(=O)/C(=C/c2cccnc2)C1 (stereo unspecified),-8,-7,96,nt,68*
COc1ccccc1NC(=O)CSc1nnc(Cn2c(=O)sc3ccccc32)n1C,-9,-1,96,4,-7
Cc1ccc(NC(=O)Nc2ccc(Cl)cc2)c(Br)c1,3,35*,101,2,30
COc1ccc(Nc2nnc(SC(C(=O)Nc3cc(C)ccc3C)c3ccccc3)s2)cc1 (stereo unspecified),-12,17*,95,-3,0
O=C(N/N=C/c1ccncc1)C1CC1(c1ccccc1)c1ccccc1 (stereo unspecified),-9,0,90,5,30
CCCCOc1ccc(/C=C/C(=O)NCCc2nc3ccccc3[nH]2)cc1,-15,12*,83,3,3
Cc1cccc(C)c1NC(=O)COn1nnc2ccc(C(F)(F)F)cc21,4,0,118,-13,25
O=C(/C=C/c1ccccc1)NC(NC(=S)Nc1ccc(Cl)cc1Cl)C(Cl)(Cl)Cl (stereo unspecified),-2,20*,90,-38,15
COC(=O)c1cc2ccccc2c(-c2c(O)ccc3ccccc23)c1O,3,12*,100,4,-31
Cc1c(N=NC2=C(O)CC(C)(C)CC2=O)c(=O)n(-c2ccccc2)n1C,-3,-22,101,-59,-22
Cc1ccc(NC(=O)CN(C)S(=O)(=O)c2cccc3cccnc23)cc1F,-7,14*,134,1,26
Cc1ccc(C)c(OCCC(=O)OCC(=O)NNC(=O)c2ccccc2)c1,1,-2,81,11,nt
S=C(Nc1ccc(Oc2ccccc2)cc1)NC1CCCCCC1,-3,11*,100,nt,25
Cc1ccc(S(=O)(=O)N2CCOCC2)cc1NC(=O)COC(=O)CCC(=O)c1cccs1,-5,-1,83,5,5
CC(C(=O)Nc1ccccn1)N1C(=O)c2ccccc2S1(=O)=O (stereo unspecified),2,1,90,7,nt
CCN1C(=O)[C@@H]2[C@H](C1=O)[C@@H]1C(=O)Nc3ccccc3C(=O)N1[C@@H]2c1ccc(OC)cc1,-8,-2,98,-1,nt
